Among the data in PubChem BioAssay are composite z-score and z-score values, retold here.

Active and inactive are the calls of the source.

In assay [1] the test system is PRMT1 (protein arginine N-methyltransferase 1). As to the kind of experiment: small molecules binding arginine methyltransferase PRMT1 – biochemical, small-molecule microarray, 635 nm fluorescence, primary screen (AID 1088).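 Further: binding of Prmt1 protein to compounds spotted on small-molecule microarray slides.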 The following applies: higher = more signal.
Assay [2] in a line: growth effects on S. cerevisiae YJM789 – YJM789 clinical isolate, OD600, 24 h, basal, primary screen (AID 1089).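 Further: growth of clinical yeast isolate S. cerevisiae YJM 789 seeded 1000 cells per well; test concentration not given here.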 The note with it: higher = more signal, called active from +8 up or from −8 down.
Assay [3] can be described thus: S. pombe growth modifiers, basal conditions – strain 972, OD600, 24 h, no modulator, primary screen (AID 1090).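 Further: basal condition with compound alone and no growth modifier present; test concentration not given here.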 The note with it: S. pombe 972 growth, higher = more signal, called active from +8 up or from −8 down.
Assay [4] can be described thus: budding yeast growth modifiers under rapamycin – strain BY4716, OD600, 96 h, primary screen (AID 1091). Further: test concentration not given here. The note with it: S. cerevisiae BY4716 + rapamycin, higher = more signal, called active from +8 up or from −8 down.
Assay [5] has as its target Torsin-1A-interacting protein 2 (Homo sapiens) (UniProt Q8NFQ8). Briefly: small molecules binding lysate-expressed LULL1 – cell lysate, human LULL1 lysate, 635/667 nm fluorescence, primary screen (AID 1092).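 Further: probe is lysate of COS7 cells overexpressing human LULL1; score merges per-feature 667 nm fluorescence with signal-to-noise.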 The note with it: small-molecule microarray, hLULL1 lysate binding, 635 nm fluorescence; higher = more signal.
Assay [6] can be described thus: optical density change of DRC41 E. coli – strain DRC41, OD650, 24 h, E. coli filamentation project, primary screen (AID 1093).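 Further: MC1000 strain lacking acrAB efflux and sulA so SOS filamentation is blocked; test concentration not given here.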 The following applies: E. coli DRC41 growth, higher = more signal, called active from +8 up or from −8 down.
Assay [7] is described as follows: probe aLefty2 binding to arrayed compounds – biochemical, biotinylated probe, 635/667 nm fluorescence, primary screen (AID 1094).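 Further: score merges spot fluorescence near 667 nm with spot signal-to-noise ratio.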 The note with it: small-molecule microarray, higher = more signal.
The test system of assay [8] is Noggin (protein binding on small-molecule microarray). As to the kind of experiment: small molecules binding Noggin protein – biochemical, 635/667 nm fluorescence, primary screen (AID 1095).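 Further: score merges 667 nm feature fluorescence with signal to noise over triplicate slides.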 The note with it: 635 nm fluorescence, higher = more signal.
The target of assay [9] is Neurogenic locus notch homolog protein 3 (Homo sapiens) (UniProt Q9UM47). As to the kind of experiment: small molecules binding NOTCH3 protein – biochemical, 635/667 nm fluorescence, primary screen (AID 1096). The following applies: small-molecule microarray, 635 nm fluorescence, higher = more signal.
Neurogenic locus notch homolog protein 3 (Homo sapiens), sequence (Q9UM47 whole entry, looked up): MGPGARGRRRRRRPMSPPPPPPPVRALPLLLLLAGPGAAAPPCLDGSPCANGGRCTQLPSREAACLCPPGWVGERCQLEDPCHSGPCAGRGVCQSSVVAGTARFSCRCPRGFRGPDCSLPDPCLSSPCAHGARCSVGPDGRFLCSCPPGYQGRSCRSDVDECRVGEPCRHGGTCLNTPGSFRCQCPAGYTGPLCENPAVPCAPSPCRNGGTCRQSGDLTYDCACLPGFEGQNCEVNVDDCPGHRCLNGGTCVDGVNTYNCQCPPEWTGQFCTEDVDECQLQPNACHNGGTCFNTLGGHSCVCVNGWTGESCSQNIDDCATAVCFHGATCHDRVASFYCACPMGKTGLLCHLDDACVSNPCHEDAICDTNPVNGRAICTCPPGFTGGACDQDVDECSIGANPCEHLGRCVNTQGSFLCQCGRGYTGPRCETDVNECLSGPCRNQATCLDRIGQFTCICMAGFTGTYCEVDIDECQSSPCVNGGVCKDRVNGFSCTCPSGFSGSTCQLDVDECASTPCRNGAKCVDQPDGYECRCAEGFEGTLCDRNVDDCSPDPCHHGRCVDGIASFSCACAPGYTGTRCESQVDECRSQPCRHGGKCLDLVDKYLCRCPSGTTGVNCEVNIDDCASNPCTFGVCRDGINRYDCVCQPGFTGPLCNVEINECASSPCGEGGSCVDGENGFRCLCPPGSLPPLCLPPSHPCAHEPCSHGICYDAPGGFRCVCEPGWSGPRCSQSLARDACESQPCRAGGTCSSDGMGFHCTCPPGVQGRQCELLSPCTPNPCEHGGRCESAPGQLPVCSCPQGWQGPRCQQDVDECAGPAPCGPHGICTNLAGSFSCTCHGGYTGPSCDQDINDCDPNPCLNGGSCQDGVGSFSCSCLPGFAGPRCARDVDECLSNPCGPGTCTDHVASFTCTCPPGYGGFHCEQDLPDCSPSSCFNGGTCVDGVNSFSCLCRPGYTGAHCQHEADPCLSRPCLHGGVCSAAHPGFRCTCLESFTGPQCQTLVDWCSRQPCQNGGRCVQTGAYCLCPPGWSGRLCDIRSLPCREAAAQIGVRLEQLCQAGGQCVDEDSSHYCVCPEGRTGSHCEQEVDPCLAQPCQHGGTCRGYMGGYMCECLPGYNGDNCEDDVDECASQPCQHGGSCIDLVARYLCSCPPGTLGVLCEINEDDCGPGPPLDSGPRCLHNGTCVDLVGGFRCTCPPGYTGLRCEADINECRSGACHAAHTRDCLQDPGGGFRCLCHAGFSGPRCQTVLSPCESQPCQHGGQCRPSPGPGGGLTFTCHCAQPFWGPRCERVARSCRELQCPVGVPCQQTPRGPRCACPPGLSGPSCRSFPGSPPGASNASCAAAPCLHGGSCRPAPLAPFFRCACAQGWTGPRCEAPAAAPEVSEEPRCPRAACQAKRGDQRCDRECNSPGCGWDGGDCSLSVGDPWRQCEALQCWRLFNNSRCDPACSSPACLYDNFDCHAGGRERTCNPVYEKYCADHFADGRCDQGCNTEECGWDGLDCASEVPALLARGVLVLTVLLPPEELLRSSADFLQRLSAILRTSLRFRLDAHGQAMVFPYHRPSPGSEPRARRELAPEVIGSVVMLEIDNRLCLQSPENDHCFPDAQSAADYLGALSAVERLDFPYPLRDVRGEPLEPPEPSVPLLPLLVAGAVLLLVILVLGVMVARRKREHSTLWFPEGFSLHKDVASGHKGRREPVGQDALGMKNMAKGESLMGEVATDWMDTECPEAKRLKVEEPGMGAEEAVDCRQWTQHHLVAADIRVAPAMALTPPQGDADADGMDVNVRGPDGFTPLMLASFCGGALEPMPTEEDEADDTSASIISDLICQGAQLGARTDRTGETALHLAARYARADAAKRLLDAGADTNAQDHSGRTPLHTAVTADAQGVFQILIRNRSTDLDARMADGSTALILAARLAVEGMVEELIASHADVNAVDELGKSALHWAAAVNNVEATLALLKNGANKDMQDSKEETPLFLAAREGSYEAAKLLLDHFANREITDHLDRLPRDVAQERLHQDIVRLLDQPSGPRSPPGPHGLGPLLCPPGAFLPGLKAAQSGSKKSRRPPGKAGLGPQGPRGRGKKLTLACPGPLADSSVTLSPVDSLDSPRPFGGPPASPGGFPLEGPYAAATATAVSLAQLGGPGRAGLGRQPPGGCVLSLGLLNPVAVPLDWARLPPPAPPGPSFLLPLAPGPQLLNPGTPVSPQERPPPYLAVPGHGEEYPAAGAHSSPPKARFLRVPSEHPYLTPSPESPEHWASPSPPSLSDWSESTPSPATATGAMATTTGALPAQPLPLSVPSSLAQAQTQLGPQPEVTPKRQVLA
Assay [10] can be described thus: probe aEGFR binding to arrayed compounds – biochemical, biotinylated probe, 635/667 nm fluorescence, primary screen (AID 1097).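 Further: probe is a biotinylated anti-EGFR antibody binding compounds printed on slides; score combines fluorescence near 667 nm and signal to noise of each spot.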 The note with it: small-molecule microarray, higher = more signal.
Assay [11] concerns Plasmodium falciparum Sir2 (PF13_0152, Sir2A). Briefly: Plasmodium falciparum Sir2A binding compounds – biochemical, small-molecule microarray, 635 nm fluorescence, primary screen (AID 1098).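 Further: score merges spot fluorescence intensity with its signal-to-noise ratio.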 The following applies: fluorescence 635 nm, higher = more signal.
Assay [12] is described as follows: probe aDKK1 binding to arrayed compounds – biochemical, biotinylated probe, 635/667 nm fluorescence, primary screen (AID 1099).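 Further: score merges 667nm spot fluorescence with signal to noise across triplicate slides; reference of the scale not given here.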 The following applies: small-molecule microarray, higher = more signal.
Assay [13] is described as follows: probe aCHRDL2 binding to arrayed compounds – biochemical, biotinylated probe, 635/667 nm fluorescence, primary screen (AID 1100). The note with it: small-molecule microarray, higher = more signal.
A short description of assay [14]: change in splice reporter luminescence, either direction, cell-based, HEK293, spliceosome inhibition project, primary screen (AID 1101).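 Further: HEK293 cells carrying a splicing-competent luciferase reporter gene; test concentration not given here.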 The following applies: HEK293 splicing luciferase reporter, 24 h, higher = more signal, called active from +8 up or from −8 down.
Assay [15] addresses Fibroblast growth factor 10 (Homo sapiens) (UniProt O15520). As to the kind of experiment: compounds binding fibroblast growth factor 10 – biochemical, small-molecule microarray, 635 nm fluorescence, primary screen (AID 1102). The note with it: FGF10 binding, fluorescence 635 nm, higher = more signal.
The subject of assay [16] is glycogen synthase kinase-3 (GSK3A per assay name; protocol says GSK3B). Briefly: compounds binding glycogen synthase kinase-3 – biochemical, small-molecule microarray, 635 nm fluorescence, GSK3A, primary screen (AID 1103). Further: the record names both GSK3A and GSK3B. The following applies: fluorescence 635 nm, higher = more signal.
The target of assay [17] is Epidermal growth factor receptor (Homo sapiens) (UniProt P00533). As to the kind of experiment: compounds binding epidermal growth factor receptor – biochemical, small-molecule microarray, 635 nm fluorescence, primary screen (AID 1104).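 Further: score merges 667 nm emission intensity with spot signal to noise over triplicate slides.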 The following applies: EGFR binding, higher = more signal.
Epidermal growth factor receptor (Homo sapiens), sequence (P00533 whole entry, looked up): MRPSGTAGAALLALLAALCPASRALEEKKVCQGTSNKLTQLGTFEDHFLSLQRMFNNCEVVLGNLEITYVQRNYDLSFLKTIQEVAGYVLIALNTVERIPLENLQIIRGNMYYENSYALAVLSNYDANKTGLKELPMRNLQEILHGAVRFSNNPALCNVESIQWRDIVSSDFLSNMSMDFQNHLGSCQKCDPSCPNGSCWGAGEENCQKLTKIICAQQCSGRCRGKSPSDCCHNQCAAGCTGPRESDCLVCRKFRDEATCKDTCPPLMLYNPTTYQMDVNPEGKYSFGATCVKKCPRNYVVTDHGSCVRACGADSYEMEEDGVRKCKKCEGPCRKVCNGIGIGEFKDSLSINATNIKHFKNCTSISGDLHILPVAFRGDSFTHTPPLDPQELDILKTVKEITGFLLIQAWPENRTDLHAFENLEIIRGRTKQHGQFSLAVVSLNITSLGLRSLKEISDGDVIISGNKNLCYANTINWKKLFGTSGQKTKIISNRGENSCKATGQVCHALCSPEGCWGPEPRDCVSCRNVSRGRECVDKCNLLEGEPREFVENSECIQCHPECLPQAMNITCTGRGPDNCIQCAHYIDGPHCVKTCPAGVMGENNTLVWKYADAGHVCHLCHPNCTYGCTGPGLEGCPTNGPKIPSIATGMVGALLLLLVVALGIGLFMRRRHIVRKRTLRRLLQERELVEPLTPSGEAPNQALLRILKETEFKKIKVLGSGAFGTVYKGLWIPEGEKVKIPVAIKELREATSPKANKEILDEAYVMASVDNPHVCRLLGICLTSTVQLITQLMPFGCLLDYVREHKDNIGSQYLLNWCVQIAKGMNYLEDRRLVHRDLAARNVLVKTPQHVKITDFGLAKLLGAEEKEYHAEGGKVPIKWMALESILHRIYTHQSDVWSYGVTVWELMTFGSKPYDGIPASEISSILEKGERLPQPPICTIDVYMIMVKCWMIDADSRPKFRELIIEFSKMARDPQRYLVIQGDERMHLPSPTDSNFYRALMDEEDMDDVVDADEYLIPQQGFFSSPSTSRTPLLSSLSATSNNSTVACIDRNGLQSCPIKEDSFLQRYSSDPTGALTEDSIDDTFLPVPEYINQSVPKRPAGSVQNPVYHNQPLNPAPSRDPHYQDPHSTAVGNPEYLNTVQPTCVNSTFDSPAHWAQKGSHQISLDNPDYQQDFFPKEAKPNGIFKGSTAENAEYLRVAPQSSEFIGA
Assay [18] addresses Follistatin-related protein 3 (Homo sapiens) (UniProt O95633). Briefly: compounds binding follistatin-related protein 3 – biochemical, small-molecule microarray, 635 nm fluorescence, primary screen (AID 1105).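 Further: score merges emission near 667 nm and signal to noise per printed spot across three slides.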 The note with it: FSTL3 binding, higher = more signal.
Assay [19] concerns the target Dickkopf-related protein 1 (Homo sapiens) (UniProt O94907). As to the kind of experiment: small molecules binding DKK1 protein – biochemical, small-molecule microarray, 635 nm fluorescence scan, primary screen (AID 1106).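 Further: score merges emission near 667 nm with signal to noise over three replicate slides.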 The following applies: higher = more signal.
Assay [20] relates to Inhibin beta A chain (activin A). As to the kind of experiment: small molecules binding activin A – biochemical, small-molecule microarray, 635 nm fluorescence scan, primary screen (AID 1107).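 Further: mouse activin A protein probed at 4.33 µg/mL on printed slides; score merges bound-protein fluorescence near 667 nm with spot signal-to-noise.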 The following applies: INHBA, higher = more signal.

Dickkopf-related protein 1 (Homo sapiens), sequence (O94907 whole entry, looked up): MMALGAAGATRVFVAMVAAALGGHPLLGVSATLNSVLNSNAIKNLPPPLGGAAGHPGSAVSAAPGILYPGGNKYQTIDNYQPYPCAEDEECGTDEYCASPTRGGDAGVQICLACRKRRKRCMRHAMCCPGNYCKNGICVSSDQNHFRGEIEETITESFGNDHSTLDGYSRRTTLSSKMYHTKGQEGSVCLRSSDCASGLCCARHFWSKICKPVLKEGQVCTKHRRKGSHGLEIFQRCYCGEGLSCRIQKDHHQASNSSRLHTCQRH
Follistatin-related protein 3 (Homo sapiens), sequence (O95633 whole entry, looked up): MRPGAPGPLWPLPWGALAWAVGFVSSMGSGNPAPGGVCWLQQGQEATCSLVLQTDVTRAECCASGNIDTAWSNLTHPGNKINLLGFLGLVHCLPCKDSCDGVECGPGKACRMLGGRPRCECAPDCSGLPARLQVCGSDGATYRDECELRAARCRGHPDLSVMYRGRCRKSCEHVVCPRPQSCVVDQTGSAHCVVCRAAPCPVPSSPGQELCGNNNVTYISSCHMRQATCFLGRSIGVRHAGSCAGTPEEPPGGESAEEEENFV
Torsin-1A-interacting protein 2 (Homo sapiens), sequence (Q8NFQ8 whole entry, looked up): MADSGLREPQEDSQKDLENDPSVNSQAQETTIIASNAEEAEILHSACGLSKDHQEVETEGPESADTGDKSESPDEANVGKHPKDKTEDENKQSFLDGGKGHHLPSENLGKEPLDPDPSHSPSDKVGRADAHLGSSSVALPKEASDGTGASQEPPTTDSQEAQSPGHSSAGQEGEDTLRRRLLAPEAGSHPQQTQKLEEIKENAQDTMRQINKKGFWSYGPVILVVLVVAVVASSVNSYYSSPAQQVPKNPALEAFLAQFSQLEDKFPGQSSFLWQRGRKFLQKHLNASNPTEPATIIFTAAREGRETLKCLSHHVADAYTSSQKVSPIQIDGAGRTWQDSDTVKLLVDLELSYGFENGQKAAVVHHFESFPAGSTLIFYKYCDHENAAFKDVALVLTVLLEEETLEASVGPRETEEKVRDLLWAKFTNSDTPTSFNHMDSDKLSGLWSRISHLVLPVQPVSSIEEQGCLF
Fibroblast growth factor 10 (Homo sapiens), sequence (O15520 whole entry, looked up): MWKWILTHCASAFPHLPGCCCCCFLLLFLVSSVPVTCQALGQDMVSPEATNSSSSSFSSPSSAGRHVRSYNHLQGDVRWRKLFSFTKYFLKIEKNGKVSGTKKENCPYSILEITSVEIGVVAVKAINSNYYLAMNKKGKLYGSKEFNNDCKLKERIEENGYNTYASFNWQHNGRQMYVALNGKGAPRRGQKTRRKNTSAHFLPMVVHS

As for `COC(=O)[C@@H]1CC[C@H](C)[C@@H](c2ccc(Br)cc2)N1C(=O)C(F)(F)F`, the composite z-score in assay [1] was -1.18; in assay [5] it was 1.25; in assay [7], -0.22; in [8] it was -0.281; in assay [9], -0.446; in assay [10], -0.226. Also, the composite z-score in assay [11] is -0.324; in assay [12], -0.215; in assay [13], -0.174; in assay [15] it was -0.329; in assay [16], -0.657; in assay [17] it was 0.0496. The composite z-score is -0.324 in assay [18], -0.144 in assay [19] and 0.237 in [20]. Further, the z-score in assay [2] was 0.61 (inactive); in [3] it was 0.186 (inactive); in assay [4], 2.16 (inactive); in assay [6], 0.11 (inactive); in assay [14] it was -0.0429 (inactive).

As to `CO[C@@H]1COC(=O)[C@H](CCSC)NC(=O)CC=C[C@@H](C)COC(=O)[C@@H]2CCCN2C(=O)CC=C[C@H]1C`, the composite z-score in assay [1] was 0.888; in assay [5], -0.389; in assay [7] it was -0.261; in [8], 0.862; in assay [9] it was 0.468; in assay [10], -0.0675. Further, the composite z-score in assay [11] was 0.275; in [12], -0.337; in assay [13], -0.584; in [15], 0.779; in [16], 0.745; in assay [17] it was 0.898. Further, the composite z-score in assay [18] came out at 0.909; in assay [19] it was 1.01; in assay [20] it was 0.4. Moreover, the z-score in assay [2] was -0.0153 (inactive); in assay [3], -1.33 (inactive); in assay [4], -0.495 (inactive); in assay [6], -0.135 (inactive); in assay [14], -0.595 (inactive).

For `COc1ccc(O[C@H]2C=C[C@@H](c3ccccc3)O[C@@H]2CON=C2c3cc(OC)ccc3O[C@H](c3cccc(OC)c3)[C@H]2O)cc1`, the composite z-score is 0.554 in assay [1]; 0.585 in assay [5]; -0.231 in [7]; 1.4 in [8]; 0.927 in assay [9]; -0.171 in [10]. The composite z-score in [11] is -0.177; in assay [12] it was 0.242; in assay [13], -0.279; in assay [15], 0.886; in [16] it was 0.192; in assay [17], 0.531. The composite z-score in assay [18] is 0.589; in [19], 0.434; in assay [20], -0.393. In addition, the z-score was -0.0549 (inactive) in assay [2]; 0.281 (inactive) in assay [3]; -0.0588 (inactive) in [4]; 0.0551 (inactive) in [6]; 0.65 (inactive) in assay [14].

Consider `C#CCCCON=C1[C@H]2CCn3c(=O)n(Cc4cc5c(cc4Cl)OCO5)c(=O)n3[C@H]2[C@H](O)[C@@H]2O[C@H]12`, for which the composite z-score in assay [1] is 0.0698; in assay [5], 0.0322; in assay [7] it was 0.147; in assay [8] it was 0.508; in assay [9] it was 0.836; in [10], -0.191. For the same molecule, the composite z-score in [11] is 0.216; in assay [12], -0.23; in assay [13], -0.648; in assay [15], 0.914; in assay [16], 0.557; in assay [17], 0.664. The composite z-score in assay [18] stood at 0.641; in assay [19] it was 0.541; in assay [20], 0.0951. The z-score was 0.842 (inactive) in assay [2]; 1.28 (inactive) in assay [3]; 1.63 (inactive) in [4]; 0.314 (inactive) in assay [6]; -0.0845 (inactive) in assay [14].
